KB-3-1 tox: qHTS assay for MDR1-selective chemotherapeutics: Primary screen using the parental adenocarcinoma cell KB-3-1; KB-3-1 viability, CellTiter-Glo ATP luminescence, 72 h; Potency, µM (highest dose often 46.1 µM), most hits filed as cytotoxic; hit rate 1.4% among 400,000; also: % is scaled to controls: 0 for no effect and ±100 for the full control effect; nearly all actives have a fitted effect of over 60% in size
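Luminescent ATP read-out (CellTiter-Glo) measures survival of drug-naive KB-3-1 cells after 72 h compound exposure at 37 °C. Titration series was screened from lowest to highest concentration, with DMSO vehicle plates as background controls.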
S2 tox: Viability Counterscreen for Primary qHTS for Inhibitors of ATXN expression | hit rate 0.49% among 400,000 | AID 651635, 2014 | S2 cells (HEK-293 line with an ATXN2-luciferase reporter) viability, CellTiter-Fluor protease fluorescence, 24 h | Potency, µM (titrated, usually from 56.7 µM), actives largely listed as cytotoxic; also: nearly all actives have a fitted effect of over 40% in size
HT1080-NT tox: qHTS for induction of synthetic lethality in tumor cells producing 2HG: qHTS for the HT-1080-NT fibrosarcoma cell line; HT-1080-NT fibrosarcoma viability, CellTiter-Glo ATP luminescence, 48 h; Potency, µM (top dose mostly 46.1 µM), inactives show at the top dose activity, negative = less viability, hits mostly cytotoxic; hit rate 1.6% among 360,000;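 also: NT is the 2HG producing partner of a matched IDH1 knockdown line; 0% = DMSO-treated cells and -100% = media-only wells without cells; nearly all actives have a fitted effect of over 55% in size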
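Compounds were tested in concentration-response format on HT-1080-NT cells for 48 hours at 37 degrees C. Cell viability came from CellTiter-Glo luminescence; curves were classified by r2, response magnitude and activity.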
ATXN2 expr inh: Primary qHTS for Inhibitors of ATXN expression. AID 1745845, 2022. Potency, µM (series often up to 57 µM), for inactives: at the highest dose activity change, negative = inhibition, usual class: inhibitors. hit rate 0.72% among 360,000. HEK-293 ATXN2-luciferase reporter, luminescence, 24 h; also: % is scaled to controls: 0 for no effect and ±100 for the full control effect; nearly all actives have a fitted effect of over 55% in size
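qHTS (up to 57 uM final) was run with 24 h compound exposure of reporter cells at 37 °C. Each well was multiplexed: SteadyGlo luminescence measured ATXN2-luciferase expression after a fluorogenic Gly-Phe-AFC viability readout (25 uM final).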
KB-V1 cytotox: qHTS assay for MDR1-selective chemotherapeutics: Primary screen using the drug-selected MDR subline cells KB-V1. KB-V1 MDR cells viability, CellTiter-Glo, 72 h. hit rate 3.4% among 400,000. Potency, µM (doses to about 46.1 µM), actives largely listed as cytotoxic. AID 1347076, 2019; also: % is scaled to controls: 0 for no effect and ±100 for the full control effect; nearly all actives have a fitted effect of over 60% in size
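Following 72 h at 37 degrees C with compound, KB-V1 cell viability was read by CellTiter-Glo luminescence, medium being phenol-red-free DMEM plus 10% FBS; concentration-response parameters came from normalized, curve-fitted qHTS data.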
HT1080 IDH1KD tx: qHTS for induction of synthetic lethality in tumor cells producing 2HG: qHTS for the HT-1080-IDH1KD cell line | hit rate 2% among 360,000 | Potency, µM (series often up to 46.1 µM), for inactives: at the highest dose activity, negative = toxicity, usual class: cytotoxic | HT-1080 IDH1 knockdown viability, ATP luminescence, 48 h;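 also: 0% = DMSO wells and -100% = cell-free medium wells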
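Using the IDH1-knockdown HT-1080 line run in the same batch and compound series as the NT line, viability after 48 h at 37 °C was determined by CellTiter-Glo luminescence and expressed as % activity.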
Starred values were filed as active, the others as inactive; i = inactive; ? = inconclusive; · = no result shown. Sampled rows, rich in hits. Any-hit rate of the full collection: about 6.2%. Calls follow the shape of the dose curve; as a rule, active = well fitted curve in the direction sought with a large enough effect; inconclusive = small, poorly fitted or top-dose-only effect, or another doubt; inactive = no such curve, though single readings can be large; an effect the other way counts as inactive or inconclusive. Potency is read from the fitted curve at half-maximal effect.

SMILES | KB-3-1 tox | S2 tox | HT1080-NT tox | ATXN2 expr inh | KB-V1 cytotox | HT1080 IDH1KD tx
CCOC(=O)c1[nH]c(C)c(CCC(=O)NCc2ccc(OCC)cc2)c1C | i | i | · | 5.9% | i | ·
CCCCSc1nc(N)nc2c1ncn2C1OC(CO)C(O)C1O (stereo not drawn) | i | i | -4.5% | -6.1% | i | -10.2%
CC(=O)c1ccc(OCC(=O)Nc2ccccc2C(=O)NC2CC2)cc1 | i | i | 4.8% | 0.4% | i | 0.2%
Cn1cc(C(=O)c2ccc(Cl)cc2Cl)cc1C(=O)N/N=C(\N)COc1ccc(Cl)cc1 | ? | i | ? | ? | ? | 16.4µM*
COC1=C(Nc2ccc(O)cc2)C(=O)c2ccccc2C1=O | ? | ? | 10.3µM* | -16.9% | ? | 23.1µM*
CC(=O)C(=Cc1cccc(C#N)c1)C(=O)c1ccccc1 | ? | i | ? | ? | ? | ?
CCCCC(=O)N(C)c1c(CC)nc2c(OCC3CCCCC3)cccn12 | ? | i | ? | ? | 25.9µM* | ?
O=C(Nc1ccncc1)c1cc(C2CCCCN2C(=O)CCCc2ccccc2)on1 (stereo not drawn) | i | ? | -0.4% | -33.7% | i | -8.6%
O=C(C[C@@H]1C[C@@H]2c3cc(NS(=O)(=O)c4ccc(F)cc4)ccc3O[C@@H]2[C@H](CO)O1)NCc1ccc(Oc2ccccc2)cc1 | i | ? | ? | -36.3% | i | ?
Cc1cccc(-n2ncc3c(Nc4c(C)n(C)n(-c5ccccc5)c4=O)ncnc32)c1 | i | i | -0.4% | 1.9% | 20.6µM* | -10.3%
O=C1C(Cl)=C(NCc2ccco2)C(=O)c2ccccc21 | ? | ? | ? | -12.9% | ? | 16.4µM*
COc1cc(OC)c2c(-c3cccc(-c4ccc(OC(F)(F)F)cc4)c3)cc(=O)oc2c1 | i | i | 5.5% | 2.7% | i | 4.6%
CCc1ccc(NC(=O)CSc2nc3ccccc3c(=O)n2CCCC(=O)NCCCN2CCOCC2)cc1 | i | i | ? | -37.3% | i | 18.4µM*
O=C(NCCCO)c1c(O)c2cccc3c2n(c1=O)CCC3 | 5.8µM* | i | -8.1% | -0.3% | 11.6µM* | -14.8%
CCCn1c(Nc2nc3ccccc3n2C)nc2ccccc21 | ? | ? | 13µM* | ? | ? | 16.4µM*
CCN(CC)S(=O)(=O)c1ccc(/C=C/C(=O)Nc2ccc(F)c(F)c2F)cc1 | 4.61µM* | i | -22.8% | -16.8% | ? | ?
Cc1nn(CC(=O)Nc2ccc3c(c2)CCC3)c(C)c1[N+](=O)[O-] | i | i | -3.9% | -4.8% | 18.4µM* | -4.8%
CCOC(=O)c1c(C)sc(-c2c(-c3ccc4c(c3)OCCO4)[nH]c3c2c(=O)n(C)c(=O)n3C)c1O | i | i | · | -0.8% | i | ·
c1cncc(-c2nc(N3CCOCC3)c3c4c(sc3n2)CCC4)c1 | i | · | 3.3% | ? | i | -6.6%
CCN(CC)c1ccc(C(=C2C=CC(=[N+](CC)CC)C=C2)c2ccc(N(CC)CC)cc2)cc1 | ? | · | 7.31µM* | ? | ? | 5.17µM*
CC1(C(=O)Nc2ccc3c(c2)OCO3)Cc2c(-c3ccccc3)ccnc2O1 (stereo not drawn) | ? | ? | -25.3% | -6.3% | ? | ?
CC(C)(C)C(=O)NC(=S)NNC(=O)c1ccc(-c2ccccc2)cc1 | ? | ? | 8.2µM* | · | 9.2µM* | 7.31µM*
Cc1cc(-c2ccnc(-n3ncc(C(=O)NCC4CCCN(C)C4)c3C3CC3)n2)c(C)s1 (stereo not drawn) | · | i | · | · | · | ·
O=C(CN1CCOCC1)Nc1nc(-c2ccc3c(c2)CCN3S(=O)(=O)c2ccccc2)cs1 | i | ? | -27.0% | ? | ? | -15.5%
CCc1noc(C)c1C(=O)OCC(=O)Nc1nc(-c2ccc(F)c(F)c2)cs1 | i | ? | -12.6% | -15.0% | 2.91µM* | 2.1%

Compound activity (PubChem)
